Data published in PubChem BioAssay (EPA / NIEHS).
Inconclusive results are not listed. Activity calls are given as the source filed them. Rule for the calls: active = hit-call score of the fitted dose curve at least 0.9, where 1 is the maximum; inconclusive = response in the unintended direction; inactive = score below 0.9.

These compounds were tested against Bile acid receptor (Homo sapiens) (UniProt Q96RI1) (assay: ATG_FXR_TRANS: Attagene TRANS-FACTORIAL HepG2 Assay for Farnesoid X Receptor (FXR) (AID 2282979;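 note: hits raise reporter mRNA above DMSO so AC50 marks FXR activation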)). Conditions: HepG2 Attagene TRANS FXR-GAL4 reporter transcription.
Experimental: ATG_TRANS is a cell-based, multiplexed-readout assay that uses HepG2, a human liver cell line, with measurements taken at 24 hours after chemical dosing in a 24-well plate.ATG_FXR_TRANS is one of 30 assay component(s) measured or calculated from the ATG_TRANS assay. It is designed to make measurements of mRNA induction, a form of inducible reporter, as detected with fluorescence intensity signals by Reverse transcription polymerase chain reaction (RT-PCR) and Capillary electrophoresis technology.Data from the assay component ATG_FXR_TRANS was analyzed into 1 assay endpoint. This assay endpoint, ATG_FXR_TRANS, was analyzed in the positive analysis fitting direction relative to DMSO as the negative control and baseline of activity. Using a type of inducible reporter, measures of mRNA for gain-of-signal activity can be used to understand the reporter gene at the transcription factor-level as they relate to the gene NR1H4. Furthermore, this assay endpoint can be referred to as a primary readout, because this assay has produced multiple assay endpoints where this one serves a reporter gene function. To generalize the intended target to other relatable targets, this assay endpoint is annotated to the nuclear receptor intended target family, where the subfamily is non-steroidal.
Human liver HepG2 cells are transiently transfected with multiple reporter transcription units (MRTUs) in 6-well plates using FuGene 6 reagent (Roche; 3 ml FuGene/1 mg DNA). The MRTU constructs are regulated by a cis-regulating element (promoter). […] A major difference between the CIS and TRANS system is that in CIS activities of endogenous TFs are measured, whereas the TRANS assay evaluates changes in activities of exogenous, chimeric NR-Gal4 proteins. […] At the end of 24 hour incubation, total RNA was isolated using TriZol reagent (Invitrogen). The isolated RNA is then reverse-transcribed using oligo(dT) primer and Mo-MLV reverse transcriptase (Invitrogen) with DNAse I (Ambion) treatment for 30 min. The one-tenth of the produced cDNA was amplified by PCR using Taq DNA polymerase (Invitrogen) and two reporter sequence-specific primers. The PCR products were fluorescently labeled by primer extension with 6-arboxyfluorescein (6-FAM) 5'-labeled reporter sequence-specific primer (2 min at 95 C, 20 s at 68 C and 10 min at 72 C) and these products were digested with 5U of HpaI (New England Biolabs) for 2h at 37 C. The fragments were purified using Qiaquick PCR columns (Qiagen), analyzed on an ABI 3130xL genetic analyzer (Applied Biosystems) with peak positions identified by using a set of X-rhodamine (ROX)-labeled MapMarker1000 molecular weight standards (BioVentures). The raw capillary electrophoresis data was processed using Attagraph software (Attagene).

Bile acid receptor (Homo sapiens), sequence (Q96RI1 whole entry, looked up, the tested form may be a part): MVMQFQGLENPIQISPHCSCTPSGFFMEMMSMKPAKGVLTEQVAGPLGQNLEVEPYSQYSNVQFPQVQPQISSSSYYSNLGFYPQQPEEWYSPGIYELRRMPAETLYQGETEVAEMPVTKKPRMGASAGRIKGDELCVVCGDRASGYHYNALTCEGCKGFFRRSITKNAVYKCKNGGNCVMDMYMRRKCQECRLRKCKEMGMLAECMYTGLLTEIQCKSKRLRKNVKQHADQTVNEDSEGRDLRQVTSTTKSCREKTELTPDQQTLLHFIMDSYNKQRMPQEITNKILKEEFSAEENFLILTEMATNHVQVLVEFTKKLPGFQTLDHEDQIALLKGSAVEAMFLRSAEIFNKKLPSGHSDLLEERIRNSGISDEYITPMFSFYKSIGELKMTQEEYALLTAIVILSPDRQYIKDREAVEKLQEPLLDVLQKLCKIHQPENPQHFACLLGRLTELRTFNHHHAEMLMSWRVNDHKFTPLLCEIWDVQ

Row | SMILES | outcome | AC50
1 | CCC(C)c1ccc(O)cc1 (stereo unspecified) | inactive | 
2 | CCCCCCCCn1sccc1=O | inactive | 
3 | Nc1ccc(Cc2ccc(N)cc2)cc1 | inactive | 
4 | COP(=S)(OC)SCN1C(=O)c2ccccc2C1=O | inactive | 
5 | CN(C)[C@@H]1C(=O)C(C(N)=O)=C(O)[C@@]2(O)C(=O)C3=C(O)c4c(O)cccc4[C@@](C)(O)[C@H]3C[C@@H]12 | inactive | 
6 | CN(C)c1ccc(C(=O)c2ccc(N(C)C)cc2)cc1 | inactive | 
7 | CN(C)C(=O)Nc1ccc(Cl)cc1 | inactive | 
8 | Clc1ccc(C(c2ccc(Cl)cc2)C(Cl)Cl)cc1 | inactive | 
9 | Cc1cc(N=Nc2ccccc2C)ccc1N | inactive | 
10 | O=[N+]([O-])C(Br)(CO)CO | inactive | 
11 | Cc1cccc(N)c1N | inactive | 
12 | CC(C)(O)c1cnn2c(-c3ccc(F)c(-c4c(F)cccc4C#N)c3)cnc2n1 |  | 14.5 µM (active)
13 | CCC[CH2][Sn]([Cl])([CH2]CCC)[CH2]CCC | inactive | 
14 | CCNS(=O)(=O)C(F)(F)C(F)(F)C(F)(F)C(F)(F)C(F)(F)C(F)(F)C(F)(F)C(F)(F)F | inactive | 
15 | O=C(N[C@H](c1ccccc1)[C@@H]1CN2CCC1CC2)c1c(Cl)ccc(C(F)(F)F)c1Cl | inactive | 
16 | Nc1ccc(Cl)cc1N | inactive | 
17 | N#CC(Br)Br | inactive | 
18 | C[C@]12C=CC3=C4CCC(=O)C=C4CC[C@H]3[C@@H]1CC[C@@H]2O | inactive | 
19 | CCOC(=O)[C@]1(c2ccccc2)Oc2ccccc2[C@@H]1N | inactive | 
20 | O=P(OCCCl)(OCCCl)OCCCl | inactive | 
21 | CC(C)(OOC(C)(C)c1ccccc1)c1ccccc1 | inactive | 
22 | Nc1ccc([N+](=O)[O-])cc1 | inactive | 
23 | CC(C)N(Cc1ccccc1)C(=O)C(C)(C)C | inactive | 
24 | CC(C)COC(=O)c1ccccc1C(=O)OCC(C)C | inactive | 
25 | OCCCl | inactive | 
26 | ClCCOCCCl | inactive | 
